Measurements reported in PubChem BioAssay.
Values joined by “and” are separate entries in the source; they are usually repeats but may differ in a detail not shown here. Equal entries are not always repeated. Unmarked numbers belong to inactive results. Active and inactive are the calls of the source. No rule for the calls is given here.

Legend:
[1] = test system: Botulinum neurotoxin type F light chain protease (Clostridium botulinum); assay: Botulinum neurotoxin type F light chain protease inhibition, multiplex microsphere flow cytometry, validation set (AID 588459); settings: multiplex microsphere protease substrate cleavage assay, at 10 µM, hits give high values
[2] = target: Botulinum neurotoxin type A (Clostridium botulinum) (UniProt P0DPI0); assay: BoNT/A light chain protease inhibitors, biochemical, multiplex microsphere flow cytometry, validation set (AID 588460); settings: at 10 µM, hits give high values
[3] = target: Lethal factor (Bacillus anthracis) (UniProt P15917); assay: Lethal factor protease inhibitors, Bacillus anthracis, multiplex microsphere cleavage assay, validation set (AID 588461); settings: flow cytometry, at 10 µM, hits give high values
Chain of Lethal factor (Bacillus anthracis) (P15917 whole entry, looked up): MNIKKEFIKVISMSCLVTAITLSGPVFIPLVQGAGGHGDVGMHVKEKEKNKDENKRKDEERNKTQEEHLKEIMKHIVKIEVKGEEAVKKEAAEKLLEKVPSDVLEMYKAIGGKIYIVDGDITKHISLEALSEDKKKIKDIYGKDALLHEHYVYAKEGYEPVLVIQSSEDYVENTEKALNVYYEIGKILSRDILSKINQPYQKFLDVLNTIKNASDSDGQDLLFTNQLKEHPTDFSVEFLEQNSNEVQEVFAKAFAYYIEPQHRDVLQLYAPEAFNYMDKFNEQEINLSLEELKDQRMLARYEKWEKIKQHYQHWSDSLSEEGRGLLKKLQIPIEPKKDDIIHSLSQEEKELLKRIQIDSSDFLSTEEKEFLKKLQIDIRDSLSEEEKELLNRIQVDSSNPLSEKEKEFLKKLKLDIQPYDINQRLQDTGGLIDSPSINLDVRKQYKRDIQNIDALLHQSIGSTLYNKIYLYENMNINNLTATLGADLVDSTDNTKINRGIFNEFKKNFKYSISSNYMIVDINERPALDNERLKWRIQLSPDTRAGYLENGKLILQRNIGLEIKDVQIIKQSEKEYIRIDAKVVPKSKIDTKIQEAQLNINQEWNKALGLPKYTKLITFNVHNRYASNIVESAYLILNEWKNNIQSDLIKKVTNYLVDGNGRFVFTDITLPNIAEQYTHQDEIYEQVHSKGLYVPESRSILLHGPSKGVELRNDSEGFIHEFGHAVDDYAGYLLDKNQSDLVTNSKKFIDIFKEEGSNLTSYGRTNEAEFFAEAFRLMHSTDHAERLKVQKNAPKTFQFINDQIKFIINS

Chain of Botulinum neurotoxin type A (Clostridium botulinum) (P0DPI0 whole entry, looked up): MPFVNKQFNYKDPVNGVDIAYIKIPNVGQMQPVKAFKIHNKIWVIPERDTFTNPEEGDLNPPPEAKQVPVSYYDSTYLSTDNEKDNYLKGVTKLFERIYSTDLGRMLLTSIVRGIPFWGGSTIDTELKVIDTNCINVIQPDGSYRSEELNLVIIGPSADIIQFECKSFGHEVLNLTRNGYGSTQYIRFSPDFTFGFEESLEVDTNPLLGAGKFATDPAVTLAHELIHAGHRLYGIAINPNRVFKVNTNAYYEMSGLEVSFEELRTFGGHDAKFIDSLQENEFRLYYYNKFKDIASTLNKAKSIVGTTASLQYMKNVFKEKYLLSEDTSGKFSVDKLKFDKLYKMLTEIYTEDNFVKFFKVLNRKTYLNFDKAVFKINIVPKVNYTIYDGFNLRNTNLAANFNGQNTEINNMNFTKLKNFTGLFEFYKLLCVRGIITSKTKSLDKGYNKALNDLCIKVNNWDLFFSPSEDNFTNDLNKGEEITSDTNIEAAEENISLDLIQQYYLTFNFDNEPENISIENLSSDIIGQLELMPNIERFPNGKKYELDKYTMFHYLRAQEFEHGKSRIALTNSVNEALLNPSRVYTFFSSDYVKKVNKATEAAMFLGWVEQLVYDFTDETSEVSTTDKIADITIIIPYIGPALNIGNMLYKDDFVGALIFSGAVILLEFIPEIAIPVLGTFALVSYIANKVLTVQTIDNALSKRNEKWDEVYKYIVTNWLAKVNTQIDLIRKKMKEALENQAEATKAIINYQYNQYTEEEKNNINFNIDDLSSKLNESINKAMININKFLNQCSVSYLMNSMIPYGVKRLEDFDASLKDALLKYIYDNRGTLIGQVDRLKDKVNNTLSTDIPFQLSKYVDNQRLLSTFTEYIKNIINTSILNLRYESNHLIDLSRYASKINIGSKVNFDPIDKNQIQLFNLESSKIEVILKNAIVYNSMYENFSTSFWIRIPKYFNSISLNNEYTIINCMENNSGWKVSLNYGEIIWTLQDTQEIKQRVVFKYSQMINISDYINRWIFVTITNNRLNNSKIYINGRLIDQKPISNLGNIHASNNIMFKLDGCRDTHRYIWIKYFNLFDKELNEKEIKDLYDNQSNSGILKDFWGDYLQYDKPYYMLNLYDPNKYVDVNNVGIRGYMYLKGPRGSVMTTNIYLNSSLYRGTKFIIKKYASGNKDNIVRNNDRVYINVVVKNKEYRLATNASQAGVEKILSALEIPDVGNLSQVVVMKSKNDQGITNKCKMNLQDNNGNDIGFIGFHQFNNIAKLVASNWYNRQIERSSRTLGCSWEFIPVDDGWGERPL

## CC(=O)N1c2ccccc2C(C)=CC1(C)C
[1]
  inhibition: 2.3%
[2]
  inhibition: -0.7%
[3]
  inhibition: -8.5%

## COc1ccc2c(C=O)cn(C)c2c1
[1]
  inhibition: 1.9%
[2]
  inhibition: -0.9%
[3]
  inhibition: 2.1%

## Cc1nc(NCc2ccco2)c(C#N)c2c1COC(C)(C)C2
[1]
  inhibition: 1%
[2]
  inhibition: -1.2%
[3]
  inhibition: -0.5%

## CC(=O)NC(NC(=S)N1CCCCCC1)C(Cl)(Cl)Cl (stereo not given)
[1]
  inhibition: -2.7%
[2]
  inhibition: -2.4%
[3]
  inhibition: 5.4%

## COc1ccc2c(c1)[N+](C)(C)C(C)(C)C=C2C
[1]
  inhibition: -0.4%
[2]
  inhibition: 0.1%
[3]
  inhibition: 1.6%

## O=C(/C=C/Sc1ccccc1)c1ccccc1
[1]
  inhibition: -0.5%
[2]
  inhibition: -0.8%
[3]
  inhibition: -4.1%

## COc1ccc(-c2[nH]ncc2CN(C)C(C)c2ccon2)c(OC)c1 (stereo not given)
[1]
  inhibition: 1.9%
[2]
  inhibition: 1.4%
[3]
  inhibition: 0%

## CC1(C)S[C@@H]2[C@H](NC(=O)Cc3ccccc3)C(=O)N2[C@H]1C(=O)O
[1]
  inhibition: 4.2%
[2]
  inhibition: 1.7%
[3]
  inhibition: -0.8%

## CC1/C(=C\c2ccc(Cl)cc2)C(=O)C2CC1C2(C)C (stereo not given)
[1]
  inhibition: 5.2%
[2]
  inhibition: 0.2%
[3]
  inhibition: -9.7%

## CCSC(SCC)[C@H](O)[C@@H](O)[C@H](O)[C@H](O)CO
[1]
  inhibition: 3.3%
[2]
  inhibition: -0.7%
[3]
  inhibition: -1.5%

## CC(=O)Nc1cc(O)cc(O)c1
[1]
  inhibition: 6.1%
[2]
  inhibition: 0.1%
[3]
  inhibition: -1.2%

## COc1ccc(C(=O)NC(=O)NC2(C(Cl)(Cl)Cl)OCCO2)cc1
[1]
  inhibition: 0.9%
[2]
  inhibition: -1.2%
[3]
  inhibition: 3.1%

## CCOC(=O)c1oc2cc(O)cc(C)c2c(=O)c1-c1cscn1
[1]
  inhibition: 1.4%
[2]
  inhibition: 1.8%
[3]
  inhibition: -2.6%

## CC(C)OC(=O)C1C(=O)CC(C)(O)C(C(=O)OC(C)C)C1c1cccc(O)c1 (stereo not given)
[1]
  inhibition: 3.9%
[2]
  inhibition: -0.2%
[3]
  inhibition: -2.7%

## O=C(NCC1CCCO1)c1ccc(OC2CCN(C(=O)C3CC3)CC2)cc1 (stereo not given)
[1]
  inhibition: 0.8%
[2]
  inhibition: 0.5%
[3]
  inhibition: -2.8%

## O=C(Nc1cccc(C(=O)O)c1)/C(=C\c1ccccc1)NC(=O)c1ccccc1
[1]
  inhibition: 1.8%
[2]
  inhibition: 0.3%
[3]
  inhibition: -0.8%

## NC(=O)OCC(COC(N)=O)c1ccccc1
[1]
  inhibition: -1%
[2]
  inhibition: -1.7%
[3]
  inhibition: -2.1%

## CC(C)NC[C@@H](O)c1ccc(O)c(O)c1
[1]
  inhibition: -3.7%
[2]
  inhibition: -0.5%
[3]
  inhibition: -6.8%

## COc1cc(Cc2cnc(N)nc2N)cc(OC)c1OC
[1]
  inhibition: 4.4% and 6.3%
[2]
  inhibition: 0% and -0.2%
[3]
  inhibition: -0.1% and 0.6%

## COc1ccc(C2(CCN=Cc3ccc(N(C)C)cc3)CCOC(C)(C)C2)cc1 (stereo not given)
[1]
  inhibition: 9.1%
[2]
  inhibition: 1.6%
[3]
  inhibition: -2%

## O=C(NCCc1c[nH]c2ccccc12)c1cccnc1
[1]
  inhibition: -2.9%
[2]
  inhibition: -0.7%
[3]
  inhibition: 1.1%

## Cc1ccsc1/C=C/C1=NCCCN1C
[1]
  inhibition: -0.9%
[2]
  inhibition: 1.6%
[3]
  inhibition: -3.7%

## CC1CCN(C(=O)Oc2ccccc2)CC1
[1]
  inhibition: -2.4%
[2]
  inhibition: -1.5%
[3]
  inhibition: 3.8%

## COc1ccc(CN(CCC(c2ccc(F)cc2)C2CCOC(C)(C)C2)C(=O)c2ccco2)cc1 (stereo not given)
[1]
  inhibition: -2.6%
[2]
  inhibition: -0.3%
[3]
  inhibition: 1.6%

## O=C(NC1CCCCC1)N1CCc2[nH]c3ccccc3c2C1
[1]
  inhibition: 36.5% (active)
[2]
  inhibition: 3.5%
[3]
  inhibition: 5%

## Cc1ccc(OCc2nc(-c3cccnc3)no2)cc1C
[1]
  inhibition: -0.8%
[2]
  inhibition: 0.4%
[3]
  inhibition: -6.5%

## Nc1nnc(-c2cccc(Cl)c2Cl)c(N)n1
[1]
  inhibition: 1.3%
[2]
  inhibition: 0.8%
[3]
  inhibition: -5.9%

## COc1ccc(NC(=O)C2OC3OC(C)(C)OC3C3OC(C)(C)OC23)cc1 (stereo not given)
[1]
  inhibition: -1.2%
[2]
  inhibition: 1.3%
[3]
  inhibition: -5.4%

## Cc1coc2c1c(C)cc1oc(=O)c(Cc3ccccc3)c(C)c12
[1]
  inhibition: 1.9%
[2]
  inhibition: -0.5%
[3]
  inhibition: -4.3%

## CC1(C)C2CCC1(C(=O)O)c1nc3ccccc3nc12 (stereo not given)
[1]
  inhibition: -0.2%
[2]
  inhibition: -0.9%
[3]
  inhibition: -0.2%
